Out of some 1,300 compounds screened, about 850 (65%) were called active. Not shown: some 1% with an inconclusive outcome. The rule behind the calls is not given here. The set was probably picked from earlier hits. These entries were drawn from the full list. Entries with a potency or affinity are not part of this list.
biological target: Dual specificity tyrosine-phosphorylation-regulated kinase 1A (Rattus norvegicus) (UniProt Q63470); assay: Dyrk1A enzyme activity inhibition – biochemical, cherry-pick, plate reader, 2124-01, dose response (AID 588345); details: Dyrk1A kinase biochemical assay; series mostly up to 12 µM; activity change, negative = inhibition: at the top concentration

Activity change, negative = inhibition, inactive:
CC(=O)c1nc2ccccc2n1S(=O)(=O)c1ccc(Cl)cc1 4.3%, O=C(Nc1cccnc1)c1scc2c1OCCO2 -3.85%, COc1cccc(C(=O)Nc2ccc(F)c(F)c2F)c1 -14%, Cc1cc(C(=O)CSc2nn(-c3ccccc3)c(=S)s2)c(C)n1Cc1ccco1 0.28%, Cc1cc([N+](=O)[O-])nn1Cc1ccccc1F 10.6%, CN(C)CCNC(=O)c1cc2c(=O)n(C)c3ccccc3c2n1C -2.03%, CC1CCC(NC(=O)c2cc(S(=O)(=O)N3CCCCC3)c[nH]2)CC1 (stereo not drawn) -4.92%, CN1CCN(CCNC(=O)c2cc3c(=O)n(C)c4ccccc4c3n2C)CC1 13.7%, O=c1cc[nH]c2c1ccc1cccnc12 -34.5%, COc1ccc2[nH]c(C)c(CCN(Cc3cccs3)C(=S)Nc3ccccc3OC)c2c1 -2.48%, CN1CCc2c(sc3nc(NN)n(-c4ccc(Cl)cc4)c(=O)c23)C1 -1.13%, O=C(N/N=C/c1ccccn1)c1cc(-c2ccccc2Cl)n[nH]1 -32.5%, CN(C)CCNC(=O)c1cc2c(s1)-c1ccccc1OC2 -11.7%, O=C(Nc1cccc(-c2cn3cccnc3n2)c1)c1ccc(Br)o1 -35.3%, O=C(COc1ccccc1)Nc1cccc(-c2nn[nH]n2)c1 -0.144%, COc1cc(C(C)=O)ccc1Oc1ncnc2c1cnn2-c1ccccc1 2.65%, c1ccc2c(c1)Nc1ccncc1S2 -73.4%, COc1ccc(-c2csc3ncnc(Sc4nnnn4C)c23)cc1 3.58%, Cc1ccc2oc(=O)c3cnn(CC(=O)NC4CCCCC4C)c3c2c1 (stereo not drawn) 5.08%, N=C1S/C(=C\c2ccc(O)cc2)C(=O)N1c1ccc(F)cc1 -8.53%, O=C(Nc1nc2ccccc2s1)c1ccc(OCC2CCCO2)cc1 (stereo not drawn) -8.24%, O=C(NC(Nc1nc2ccc([N+](=O)[O-])cc2s1)(C(F)(F)F)C(F)(F)F)c1ccccc1 15.1%, C=CCn1c(SCC(=O)Nc2nc3ccccc3s2)nc(O)c(CC)c1=O -7.59%, Cn1c(=O)c2c(nc(NCc3ccco3)n2CC(O)COc2ccccc2)n(C)c1=O (stereo not drawn) 10.4%, CC(C)NS(=O)(=O)c1ccc(OCC(=O)N(C)Cc2ccccc2)cc1 8.65%, COc1ccc(NC(=O)N(C)C[C@H]2Oc3ccc(NC(=O)CCN4CCOCC4)cc3C(=O)N([C@H](C)CO)C[C@@H]2C)cc1 -2.3%, CC[C@@](C)(NS(=O)(=O)OCC(Cl)(Cl)Cl)c1ccccc1 -6.36%, O=C1C2C(c3ccccc3)CC=CC2[C@H](c2ccoc2)N1Cc1ccccc1 (stereo partly drawn) -3.28%, CCN1CCN(c2nc(Nc3cccc(C)c3)nc(N)c2[N+](=O)[O-])CC1 7.23%, Nc1nc(NCCCN2CCOCC2)nc(Nc2ccccc2)c1[N+](=O)[O-] 13.6%, O=C(c1ccc(Cl)c(Cl)c1)N1CCC(=O)N(C(COCc2cccc(C(F)(F)F)c2)Cc2ccccc2)CC1 (stereo not drawn) 0.743%, O=c1c2ccccc2nnn1CSc1nnc(-c2ccc3c(c2)OCO3)o1 -18.6%, O=C(O)c1ccc(-n2cc(-c3cc4ccccc4oc3=O)[nH]c2=S)cc1 -81.2%, COc1cccc(/C=C2\Oc3ccc(O)cc3C2=O)c1O -2.86%, Oc1ccc(-c2[nH]ncc2-c2nc3ccccc3s2)c(O)c1 -0.073%, Nc1nc(SCc2ccc([N+](=O)[O-])cc2)c2ncn(C3OC(CO)C(O)C3O)c2n1 (stereo not drawn) 12.1%, CNc1nc2c(N)ncnc2n1[C@H]1O[C@@H](CO)[C@H](O)[C@@H]1O 7.57%, CCC1COCCS(=O)(=O)N1Cc1ccccc1 (stereo not drawn) 16.5%, Oc1ccc2c(ccc3[nH]cnc32)c1 -2.1%, COC(=O)NNC(=O)COc1ccc(Cl)cc1 -0.602%, NNc1nccc(Nc2ccccc2C(=O)O)n1 -81.3%, COc1nc(C)ccc1-c1noc(-c2ccccn2)n1 -4.21%, O=C(Cn1cc(COc2ccccc2C(F)(F)F)nn1)c1ccc(O)cc1 -13.4%, Fc1ccccc1/C=N/Nc1ncnc2nc[nH]c12 11.1%, Cc1ccsc1/C=N/Nc1ncnc2nc[nH]c12 -0.099%, CCCCNC(=S)Nc1ccc2cn[nH]c2c1 -0.332%, O=c1c2c(O)cc(O)cc2oc2c(O)ccc(O[C@H]3O[C@@H](CO)[C@H](O)[C@@H](O)[C@@H]3O)c12 13.6%, O=C1C=CC(O)(c2cc(=O)c3c(O)cc(O)cc3o2)C=C1 -5.93%, CS(=O)(=O)Nc1ccc(-c2ccc(/C=C3\SC(N)=NC3=O)o2)cc1 -4.55%, CSc1nc(SCC(=O)NCc2ccco2)c2c3c(sc2n1)CN(C)CC3 -30.4%, COc1ccc2c(Cl)c(C(N)=O)sc2c1 0.271%, CC(C)Oc1ccc(C(CC(=O)NCc2ccco2)c2ccccc2)cc1 (stereo not drawn) 6.23%, COc1ccc2c(c1)[nH]c1c(Cl)ncnc12 5.9%, CCOC(=O)c1ccc(NC(=S)Nc2ccc(Br)cc2N)cc1 -4.3%, COc1ccc(-n2ccc(-c3nn(-c4cccc(C(F)(F)F)c4)ccc3=O)n2)cc1 4.68%, Cc1ccc(/C=c2\sc3n(c2=O)CN(c2ccc(Br)cc2)CN=3)o1 -30.4%, O=C(O)c1ccc2c(c1)S(=O)(=O)c1cc(Cl)ccc1C2=O 6.12%, CCCCn1c(NCCO)nc2ccccc21 -2.66%, Clc1ccc2[nH]c3c(c2c1)CCc1cn[nH]c1-3 -37.9%, Cc1ccccc1/C=N/Nc1ncnc2nc[nH]c12 -20.2%, CC(=O)c1ccc(NC(=S)Nc2ccc3cn[nH]c3c2)cc1 -17.4%, COc1ccc(N=Nc2c(C)n[nH]c2C)cc1 4.04%, N#CCC(N)=C(C#N)C#N -1.58%, CC1OC(OCC2OC(Oc3c(-c4ccc(O)cc4)oc4cc(O)cc(O)c4c3=O)C(O)C(O)C2O)C(O)C(O)C1O (stereo not drawn) -20%, CCCCn1c(N2CCC(Cc3ccccc3)CC2)nc2c1c(=O)[nH]c(=O)n2C -5.72%, COc1ccc(-c2ccc(=O)n(Cc3cccc([N+](=O)[O-])c3)n2)cc1 -43.7%, Cc1cccc(OCC(=O)Nc2nc3ccc([N+](=O)[O-])cc3s2)c1 5.01%, CC1(C)Nc2ccc(O)cc2-c2c1ssc2=S -1.72%, CCC(C)CCN1C(Nc2ccccc2)=NC[C@@H]1Cc1ccccc1 (stereo partly drawn) -7.86%, COc1ccc(N2C(=O)C3CCCN3C2c2cc(OC)c(OC)c(OC)c2)cc1 (stereo not drawn) 1.89%, CCOC(=O)C1CCCN(c2c(NCCCN3CCCC(C)C3)c(=O)c2=O)C1 (stereo not drawn) -0.476%, CCCOc1ccc(/C=N/NC(=O)CN2CCCCC2)cc1 -2.8%, COc1ccc(/C=C2\SC(N3CCc4ccccc4C3)=NC2=O)cc1 -31.4%, Cc1cccc(NC(=S)NN2CCN(C)CC2)c1 -6.09%, O=C1[C@H]2[C@H](C=CC[C@H]2C(=O)N2CCOCC2)CCN1Cc1ccccc1 5.23%, CCOC(=O)C1CCCN(c2c(NCCN(C)Cc3ccccc3)c(=O)c2=O)C1 (stereo not drawn) -7.74%, COCCN=C1N[C@@H](c2cccc(C(F)(F)F)c2)C(C(=O)OC)=C(C)N1Cc1ccccc1 -0.582%, O=C1OCc2cccc3cccc1c23 4.49%, Nc1ncnc(N)c1N=Nc1ccccc1 10.3%, CCOC(=O)C1=C(C)OC(N)=C(C#N)C1c1ccc(O)c(OC)c1 (stereo not drawn) 7.18%, CCN(CC)c1ccc(/C=C2\C(=O)c3ccc(C(=O)O)cc3C2=O)cc1 4.65%, O=c1[nH]c(=S)[nH]c2sccc12 -5.08%, O=C(COC(=O)c1cccs1)c1ccc2ccccc2c1 -4.36%, CCc1ccccc1NC(=O)C1CCCN(S(=O)(=O)c2ccc3c(c2)CC(C)N3C(C)=O)C1 (stereo not drawn) -3.11%, CCOC(=O)C(Cc1ccc(O)cc1)NC(=O)CCc1c[nH]c2ccccc12 (stereo not drawn) 0.971%, CC(C)(C)[C@H]1C=C(C(=O)N2CCN(Cc3ccccc3)CC2)O[C@@H](OCCCCO)C1 0.688%, COc1ccccc1NC(=S)N/N=C/c1ccc(O)cc1 -0.12%, COc1ccc2c(Cl)c(C(=O)N/N=C/c3cccnc3)sc2c1 7.43%, Cc1ccc(CN2CCN(c3ncccn3)CC2)o1 -2.31%, O=C1CCN(CCCc2ccccc2)CCN1[C@H](CO)c1ccccc1 5.58%, Oc1ccc(-c2nc3ncccn3c2Nc2ccc3c(c2)OCO3)cc1 0.488%, O=[N+]([O-])c1ccc(O)c(C=NNc2ccc(S(=O)(=O)O)cc2)c1 2.14%, Cc1cccc2nc(-c3cccc(NC(=O)c4ccc(Cl)cc4)c3)cn12 -7.42%, COc1ccc2c(c1)OC[C@H]1[C@H]2N2C(=O)CN(CC3CCCO3)C(=O)[C@@]2(C)[C@H]1c1ccccc1 (stereo partly drawn) 15.3%, COc1ccccc1-c1sc2ccccc2c1C#Cc1ccc(N(C)C)cc1 11.4%, O=C(O)c1cc(N/N=C/c2c(O)ccc3ccccc23)ccc1Cl -0.869%, COc1cccc(-c2noc(N)c2C#N)c1 4.6%, N#Cc1c2ccc(O)cc2n2ccccc12 -4.28%, COc1ccc2c(c1)CCc1cn3nc(C)cc3nc1-2 -83.2%, COc1ccc2c(c1)CCc1cc(C(=O)O)sc1-2 -18.2%, COC(=O)c1sc2cnccc2c1N -37.3%, Brc1ccccc1C1=Nn2c(nnc2-c2ccccc2)SC1 -4.23%, COc1ccc(OC)c(C2=Nn3c(nnc3-c3ccco3)SC2)c1 10.8%, CCOC(=O)C1CCCN(c2c(N3CCN(C4CCCCC4)CC3)c(=O)c2=O)C1 (stereo not drawn) -3.65%, CC(C)Oc1ccc(C2CNC(=O)C2)cc1 (stereo not drawn) 5.01%, COC(=O)c1[nH]c2cc(OC)ccc2c1N -3.32%, COC(=O)c1c(-c2ccc(S(C)(=O)=O)cc2)sc2ccc(OC)cc12 3.56%, Cc1ccc2c(c1)N(CC(=O)NC1CCCCC1)C(=O)c1cccnc1O2 5.4%, COc1cccc(Cn2nnc(C(=O)NCCc3ccc(Cl)cc3)c2N)c1 4.5%, COc1ccc2cc3cc(C(=O)NCCCN4CCC(C)CC4)oc3nc2c1 -21.4%, CCCCN(CC)CCCNC(=O)c1cc2cc3ccc(OC)cc3nc2o1 14%, CCN1CCN(CCCNC(=O)c2cc3cc4ccc(OC)cc4nc3o2)CC1 -30.7%, COCCNC(=O)c1cc2cc3ccc(OC)cc3nc2o1 -36.9%

Source: PubChem BioAssay AID588345 (Broad Institute, 2011)
